Source: PubChem
HP1b binding inh – inhibitors of HP1-beta chromodomain binding to methylated histone tails; P83916; AlphaScreen HP1-beta / biotin-H3K9me3 peptide binding; Potency, µM (top dose mostly 114 µM), most hits filed as inhibitors; hit rate 0.56% among 390,000; AID 540317; note: nearly all actives have a fitted effect of over 70% in size
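Compound inhibition of the preformed complex between 50 nM HP1-beta and 50 nM biotinylated H3K9me3 peptide was read by AlphaScreen. Buffer was PBS pH 7.4 with 0.01% Tween-20. Incubations ran 30 min at room temperature, with 10 ug/mL donor/acceptor beads.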
JMJD2A Tudor inh – JMJD2A Tudor domain (human) inhibition; Potency, µM (series often up to 114 µM), most hits filed as inhibitors; O75164; AlphaScreen JMJD2A-Tudor / H3K4me3 peptide binding; AID 504339; hit rate 4.4% among 390,000; note: nearly all actives have a fitted effect of over 50% in size
BAZ2B inh – blocks human BAZ2B; AlphaScreen BAZ2B-H3K14Ac peptide displacement; Potency, µM (titrated, usually from 114 µM), most hits filed as inhibitors; hit rate 4.4% among 360,000; note: nearly all actives have a fitted effect of over 60% in size
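Inhibition is scored as reduced AlphaScreen emission. The BAZ2B/b-H3(5-23)K14Ac complex (50 nM each) in PBS pH 7.4, 0.01% Tween-20 meets compound (up to 110 uM) for 30 min at RT before bead addition.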
Sfp inh – blocks B. subtilis Sfp PPTase activity | Q9F4F7 | Biochemical Sfp PPTase activity, qHTS | Potency, µM, hits mostly inhibitors | hit rate 3.5% among 310,000 | AID 1490;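 note: the enzyme is Sfp with the accession as filed and its product quenches rhodamine fluorescence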
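Buffer: 50 mM Hepes-Na pH 7.6, 10 mM MgCl2, 0.01% Nonidet P-40, 0.01% BSA. Enzyme 15 nM, pre-exposed to compound 15 min; substrates then added and fluorescence change tracked over 30 min.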
G9a inh – G9a (human) methyltransferase inhibition; Q96KQ7; G9a H3K9 monomethylation, AlphaScreen, 2 h; Potency, µM (doses to about 102 µM), actives largely listed as inhibitors; hit rate 8.8% among 350,000; note: nearly all actives have a fitted effect of over 75% in size
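Signal arises when biotinylated H3K9 peptide, once monomethylated, bridges streptavidin donor and antibody-captured acceptor beads. Enzyme at 20 nM was preincubated 15 min with test compounds; peptide 500 nM and SAM 20 uM then reacted for 2 h.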
Large screens that a line does not name were inactive; ! = repeats disagree. Compounds with a hit are over-represented: about 12% of the library has one in this group of screens. Calls come from the whole dose curve; as a rule, active = well fitted curve in the direction sought with a large enough effect; inconclusive = small, poorly fitted or top-dose-only effect, or another doubt; inactive = no such curve, though single readings can be large; an effect the other way counts as inactive or inconclusive.

Cc1sc2nc(CN3CCOCC3)[nH]c(=S)c2c1C	Sfp inh 8.9µM, G9a inh 40µM
O=C(CN1CCOCC1)OCCCc1ccccc1	none
COc1cc(OC)c(NC(=O)CCCNC(=O)Cn2cnc3sc(C)c(C)c3c2=O)cc1Cl	none
Cc1ccc(C(=O)O/N=C\c2ccc(N3CCOCC3)c([N+](=O)[O-])c2)cc1	HP1b binding inh inconclusive
COC(=O)c1cccc(Cn2c(Cl)c(/C=N/NC(=O)c3ccco3)sc2=O)c1	BAZ2B inh 56µM, G9a inh 50µM
O=C(NCc1cccnc1)c1nn(-c2ccccc2F)nc1CO	none (no result: Sfp inh)
CCCNC(=O)OC[C@H]1O[C@@H](CCO/N=C2/[C@H]3O[C@@H]3[C@@H](O)[C@H]3[C@H]2CCn2c(=O)n(-c4ccccc4)c(=O)n23)C=C[C@@H]1Oc1ccc(OC)cc1	none (no result: HP1b binding inh, JMJD2A Tudor inh, BAZ2B inh, G9a inh)
Cc1ccc(N/N=C2\CCS(=O)(=O)c3sccc32)cc1	JMJD2A Tudor inh inconclusive, BAZ2B inh inconclusive, G9a inh 8.91µM
Cc1nn2c(=O)cc(COC(=O)c3ccco3)nc2s1	none (no result: Sfp inh)
CSc1n[nH]c(/N=C/c2oc(O)c3ccccc23)n1	BAZ2B inh inconclusive, G9a inh 20µM
Cc1cccc(NC(=S)N/N=C(\c2ccccc2)C(C)C)c1	none (no result: G9a inh)
O=C1CCC(=O)N1c1ccc(NC2CCN(Cc3ccccc3)CC2)c([N+](=O)[O-])c1	none
Cc1ccc(CNC(=O)CSc2nc3c(sc4ccccc43)c(=O)n2CCCOC(C)C)cc1	none (no result: Sfp inh)
S=c1oc(-c2ccncc2)nn1CCc1ccncc1	BAZ2B inh 56µM
COC(=O)C1=C(C)NC(=O)/C1=C\c1cc(C)n(-c2ccccc2C)c1C	JMJD2A Tudor inh 45µM, BAZ2B inh 45µM, G9a inh 45µM
Nc1nc(Nc2cccc(F)c2)nc2ccccc12	BAZ2B inh inconclusive, G9a inh 56.2µM
CC1CCc2c(sc3[nH]c(=S)n(C)c(=O)c23)C1 (stereo not given)	HP1b binding inh inconclusive, JMJD2A Tudor inh inconclusive, Sfp inh 79µM, G9a inh 3.5µM
CN(C)c1ccc(S(=O)(=O)c2ccc(Cl)cc2)cc1	none
COc1ccc(OC)c(C(c2nnnn2CCC(C)C)N2CCN(C(=O)c3ccco3)CC2)c1 (stereo not given)	none (no result: BAZ2B inh)
Cc1ccc(/C=N/NC(=O)Cn2nccc2C)o1	none
C/C(=N\NC(=S)Nc1ccc(F)cc1)C1CC1	JMJD2A Tudor inh 28µM, Sfp inh 45µM, G9a inh inconclusive
CCC(C)NC(=O)CCn1c(-c2ccccc2)cc(C(C)=O)c1C (stereo not given)	BAZ2B inh 50.1µM
CCCCOc1ccc(NC(=O)Nc2nnc(C)s2)cc1	G9a inh 79µM
O=C(COC(=O)/C=C/C(=O)N1CCN(c2ccccc2)CC1)NC(c1ccccc1)c1ccccc1	BAZ2B inh 44.7µM, G9a inh inconclusive
c1ccc(N2CCN(c3nc(NCc4ccco4)c4ccccc4n3)CC2)cc1	JMJD2A Tudor inh 50.1µM, BAZ2B inh 44.7µM, Sfp inh 31.6µM, G9a inh 44.7µM
CC1=NN(c2nc(-c3ccc(C)cc3)cs2)C(=O)C1N=Nc1ccc2ccccc2c1 (stereo not given)	JMJD2A Tudor inh inconclusive, BAZ2B inh inconclusive, G9a inh 1µM
COc1ccc(CC(=O)NCc2n[nH]c(=S)n2-c2ccc(F)cc2)cc1	JMJD2A Tudor inh 50µM
N#CCCN(C(=O)COC(=O)c1ccc(S(=O)(=O)N2CCCC2)cc1)c1cccc(Cl)c1	none (no result: Sfp inh)
Cc1ccc(-c2nc(SCC(=O)N3CCc4ccccc43)c3c(=O)n(C)c(=O)n(C)c3n2)cc1	none (no result: Sfp inh)
O=C(NCCCO)C(=O)NCC1OCCCN1S(=O)(=O)c1cccs1 (stereo not given)	none
Cc1cc2oc(=O)cc(CN3CCOCC3)c2c(C)c1Cl	none
CC(=O)N(C)C1=C(N2CCOCC2)C(=O)c2ccccc2C1=O	G9a inh inconclusive
C/C(CCC12CC3CC(CC(C3)C1)C2)=N\NC(N)=S	JMJD2A Tudor inh inconclusive, BAZ2B inh inconclusive, Sfp inh inconclusive
COc1ccccc1OCC(=O)Nc1ccc2c(c1)n(C)c(=O)n2C	BAZ2B inh 56µM, G9a inh inconclusive
O=C(CN(c1cccc(Br)c1)S(=O)(=O)c1ccccc1)N1CCc2ccccc2C1	none (no result: Sfp inh)
COc1ccc(OC)c(-c2oc3ccccc3c(=O)c2O)c1	Sfp inh 89µM, G9a inh inconclusive
CCc1[nH]c(=S)c(C#N)c(-c2ccccc2)c1C(=O)OC	JMJD2A Tudor inh inconclusive, G9a inh 16µM
Fc1cccc(CN2CCC(Cc3ccccc3)CC2)c1	HP1b binding inh inconclusive, JMJD2A Tudor inh 56µM, BAZ2B inh 79µM, G9a inh 28µM
CCCn1c(NCc2ccco2)nc2ccccc21	none
COc1ccc(OCCN2CCCC2)cc1Nc1nnc(Cl)c(Nc2ccccc2S(C)(=O)=O)n1	JMJD2A Tudor inh inconclusive (no result: BAZ2B inh, Sfp inh, G9a inh)
Cc1ccc(S(=O)(=O)NCCc2nnc3ccc(SCC(=O)Nc4ccc(F)cc4F)nn23)cc1	none (no result: Sfp inh)
Cc1ccc(S(=O)(=O)c2c(N)n(CCCO)c3nc4ccccc4nc23)cc1	BAZ2B inh 56µM
O=C1[C@H]2CCC=C[C@H]2[C@H](c2cccc(Br)c2)N1Cc1ccccc1	JMJD2A Tudor inh inconclusive, Sfp inh 112µM (no result: BAZ2B inh)
CCc1ccc(C(=O)c2cn(Cc3ccc(F)cc3)c3cc(OC)c(OC)cc3c2=O)cc1	none (no result: Sfp inh)
CCN1CCN(Cc2ccc(NC(=O)c3ccc(C)c(NC(=O)c4nccnc4N)c3)cc2C(F)(F)F)CC1	Sfp inh 89µM
CCN1CCN(CC(=O)N2CCCC(C(=O)c3ccc(Oc4ccccc4)cc3)C2)CC1 (stereo not given)	BAZ2B inh 50.1µM, G9a inh 35.5µM
COc1ccc(C2C(C(=O)c3ccccc3)N3c4ccccc4C=CC3C2[N+](=O)[O-])cc1 (stereo not given)	BAZ2B inh inconclusive, G9a inh 35µM
CCOC(=O)c1c(C)oc2c1C(=O)c1ccccc1C2=O	BAZ2B inh inconclusive, Sfp inh inconclusive, G9a inh 13µM
O=C1NN(c2ccc(F)c(Cl)c2)C(=O)/C1=C\c1cccc(OC(=O)c2cccs2)c1	HP1b binding inh inconclusive, JMJD2A Tudor inh 79µM, BAZ2B inh inconclusive, G9a inh 20µM
Cc1ccc(C(=O)Nc2ccc(S(=O)(=O)Nc3cnc4ccccc4n3)cc2)cc1	G9a inh 50µM
C=CCNc1nc(=S)[nH]c2cc(OC)c(OC)cc12	JMJD2A Tudor inh inconclusive, G9a inh 25µM
O=S(=O)(Nc1cccc(S(=O)(=O)N2CCOCC2)c1)c1ccc2c(c1)OCCO2	none (no result: BAZ2B inh)
COc1ccc(CNS(=O)(=O)c2ccc(C)cc2)cc1	none (no result: BAZ2B inh, G9a inh)
CCOC(=O)CNC(=O)CN1CCCN(S(=O)(=O)c2ccc(Br)s2)CC1	G9a inh 50.1µM
Cc1ccc(NC(=O)NC2=NN(c3ccccc3)C(=O)/C2=C2/CCCN2C)cc1	none
COc1ccc2c(c1)cc1c(=O)n(CC(=O)NCc3ccco3)nc(C)n12	none (no result: Sfp inh)
O=C(Nc1ccc2c(c1)OCCO2)NC1(C(F)(F)F)Oc2ccccc2O1	JMJD2A Tudor inh inconclusive, Sfp inh inconclusive, G9a inh 2µM
Cc1ccc2oc(=O)n(CCNC(=O)Nc3ccccc3Cl)c2c1	none (no result: Sfp inh)
CCc1ccc(NC(=O)Cn2c(=O)n(Cc3nc(-c4ccccc4)no3)c(=O)c3cc4c(cc32)OCO4)cc1	none (no result: Sfp inh)
COc1ccc(NC(=O)CN(C)CC(=O)Nc2cccc(C(C)=O)c2)cc1	HP1b binding inh inconclusive, JMJD2A Tudor inh 10µM, BAZ2B inh 35.5µM, Sfp inh inconclusive, G9a inh 4.47µM
O=C(O)[C@H]1NCCC[C@H]1C(=O)O	G9a inh 6.7µM! (no result: HP1b binding inh, JMJD2A Tudor inh, BAZ2B inh, Sfp inh)
CCN(CC)S(=O)(=O)c1cccc(C(=O)NC2=NCCS2)c1	G9a inh 50.1µM
